Experimental data reported in PubChem BioAssay AID1159580 (chemical genetic matrix, 2015).
“And” between values parts separate entries of the source, which are not always exact repeats. Identical values can stand only once. Among all 5,500 compounds or so, about 2,000 (36%) were called active. Inconclusive results (about 18%) are left out. Rule as the data show it: active = normalized growth mostly below about 0.91 (no sharp cut-off); inconclusive = no clear call, values can overlap the other calls; inactive = mostly above about 0.92. The list shows a part of the results.

Assay: chemical genetic growth profiling, strain panel (AID 1159580);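 also: tested at 20 µM; growth read once vehicle control cultures reached saturation at 30 °C; 1 = growth at the plate median or of vehicle wells; lower values mean less growth of the strain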
Details: S. cerevisiae deletion strains, growth OD

Structure (SMILES): CC(C)=CCCC(C)[C@@H]1CC[C@]2(C)C3=C(CC[C@@]12C)C1(C)CC[C@H](O)C(C)(C)C1CC3 (stereo partly drawn)
- normalized growth (locus YAL021C, strain ccr4, stronger effect = lower value): 1.04 (inactive)
- normalized growth (locus YAL026C, strain drs2, stronger effect = lower value): 1.04 (inactive)
- normalized growth (locus YAL030W, strain snc1, stronger effect = lower value): 1.07 [resistant] (active)
- normalized growth (locus YBL061C, strain skt5, stronger effect = lower value): 1.08 (inactive)
- normalized growth (locus YBR009C, strain hhf1, stronger effect = lower value): 1.01 (inactive)
- normalized growth (locus YBR021W, strain FUR4, stronger effect = lower value): 0.941 (inactive)
- normalized growth (locus YBR023C, strain chs3, stronger effect = lower value): 1.08 (inactive)
- normalized growth (locus YBR171W, strain sec66, stronger effect = lower value): 1.06 (inactive)
- normalized growth (locus YBR229C, strain ROT2, stronger effect = lower value): 1.08 (inactive)
- normalized growth (locus YBR231C, strain swc5, stronger effect = lower value): 1.09 [resistant] (active)
- normalized growth (locus YBR279W, strain paf1, stronger effect = lower value): 1.07 [resistant] (active)
- normalized growth (locus YCL011C, strain gbp2, stronger effect = lower value): 1.07 (inactive)
- normalized growth (locus YCL016C, strain dcc1, stronger effect = lower value): 1.03 (inactive)
- normalized growth (locus YCL029C, strain bik1, stronger effect = lower value): 1 (inactive)
- normalized growth (locus YCL061C, strain MRC1, stronger effect = lower value): 1.06 (inactive)
- normalized growth (locus YCL069W, strain vba3, stronger effect = lower value): 1.07 (inactive)
- normalized growth (locus YCR088W, strain abp1, stronger effect = lower value): 1.08 [resistant] (active)
- normalized growth (locus YDL005C, strain med2, stronger effect = lower value): 1.04 (inactive)
- normalized growth (locus YDL035C, strain GPR1, stronger effect = lower value): 0.886 (inactive)
- normalized growth (locus YDL040C, strain nat1, stronger effect = lower value): 1.08 [resistant] (active)
- normalized growth (locus YDL074C, strain BRE1, stronger effect = lower value): 1.34 [resistant] (active)
- normalized growth (locus YDL101C, strain DUN1, stronger effect = lower value): 1.02 (inactive)
- normalized growth (locus YDL185W, strain tfp1, stronger effect = lower value): 1.01 (inactive)
- normalized growth (locus YDL192W, strain arf1, stronger effect = lower value): 1.02 (inactive)
- normalized growth (locus YDR001C, strain nth1, stronger effect = lower value): 1.07 (inactive)
- normalized growth (locus YDR069C, strain doa4, stronger effect = lower value): 1.03 (inactive)
- normalized growth (locus YDR101C, strain arx1, stronger effect = lower value): 0.967 (inactive)
- normalized growth (locus YDR137W, strain rgp1, stronger effect = lower value): 0.774 (active)
- normalized growth (locus YDR159W, strain sac3, stronger effect = lower value): 1.05 (inactive)
- normalized growth (locus YDR162C, strain NBP2, stronger effect = lower value): 0.913 (inactive)
- normalized growth (locus YDR195W, strain ref2): 1.13 (inactive)
- normalized growth (locus YDR297W, strain sur2, stronger effect = lower value): 1.07 (inactive)
- normalized growth (locus YDR318W, strain mcm21, stronger effect = lower value): 1.01 (inactive)
- normalized growth (locus YDR334W, strain swr1, stronger effect = lower value): 1.05 (inactive)
- normalized growth (locus YDR335W, strain msn5, stronger effect = lower value): 1.02 (inactive)
- normalized growth (locus YDR388W, stronger effect = lower value): 1.03 (inactive)
- normalized growth (locus YDR392W, strain spt3, stronger effect = lower value): 1.02 (inactive)
- normalized growth (locus YDR502C, strain sam2, stronger effect = lower value): 0.989 (inactive)
- normalized growth (locus YEL003W, strain gim4, stronger effect = lower value): 1.02 (inactive)
- normalized growth (locus YEL037C, strain rad23, stronger effect = lower value): 1.06 (inactive)
- normalized growth (locus YEL061C, strain CIN8 (second series), stronger effect = lower value): 1.06 (inactive)
- normalized growth (locus YER015W, strain faa2, stronger effect = lower value): 1.08 [resistant] (active)
- normalized growth (locus YER016W, strain bim1, stronger effect = lower value): 1.07 (inactive)
- normalized growth (locus YER110C, stronger effect = lower value): 1.05 (inactive)
- normalized growth (locus YER111C, strain swi4, stronger effect = lower value): 1.08 (inactive)
- normalized growth (locus YER155C, strain BEM2 (second series), stronger effect = lower value): 1.09 (inactive)
- normalized growth (locus YER155C, strain BEM2, stronger effect = lower value): 1.1 [resistant] (active)
- normalized growth (locus YER167W, strain BCK2, stronger effect = lower value): 1.08 (inactive)
- normalized growth (locus YFR010W, strain ubp6, stronger effect = lower value): 1 (inactive)
- normalized growth (locus YGL078C, strain dbp3, stronger effect = lower value): 0.889 (active)
- normalized growth (locus YGL086W, strain mad1, stronger effect = lower value): 1 (inactive)
- normalized growth (locus YGL167C, strain pmr1, stronger effect = lower value): 1.08 (inactive)
- normalized growth (locus YGL173C, strain kem1, stronger effect = lower value): 1.02 (inactive)
- normalized growth (locus YGL227W, strain vid30, stronger effect = lower value): 1.07 (inactive)
- normalized growth (locus YGL240W, strain doc1, stronger effect = lower value): 1.02 (inactive)
- normalized growth (locus YGL248W, strain PDE1, stronger effect = lower value): 1.01 (inactive)
- normalized growth (locus YGL253W, strain hxk2, stronger effect = lower value): 1.04 (inactive)
- normalized growth (locus YGR078C, strain PAC10, stronger effect = lower value): 1.13 (inactive)
- normalized growth (locus YGR135W, strain pre9, stronger effect = lower value): 0.996 (inactive)
- normalized growth (locus YGR252W, strain gcn5, stronger effect = lower value): 0.985 (inactive)
- normalized growth (locus YHR013C, strain ard1, stronger effect = lower value): 1.15 (inactive)
- normalized growth (locus YHR027C, strain rpn1, stronger effect = lower value): 1.06 (inactive)
- normalized growth (locus YHR030C, strain SLT2, stronger effect = lower value): 1.1 [resistant] (active) and 0.945 (inactive)
- normalized growth (locus YHR079C, strain IRE1 (second series), stronger effect = lower value): 1.05 (inactive)
- normalized growth (locus YHR079C, strain IRE1, stronger effect = lower value): 0.877 (inactive)
- normalized growth (locus YHR094C, strain hxt1, stronger effect = lower value): 1.07 (inactive)
- normalized growth (locus YHR129C, strain ARP1, stronger effect = lower value): 1.06 (inactive)
- normalized growth (locus YHR142W, strain chs7, stronger effect = lower value): 1.03 (inactive)
- normalized growth (locus YHR200W, strain rpn10, stronger effect = lower value): 1.01 (inactive)
- normalized growth (locus YIL066C, strain RNR3, stronger effect = lower value): 1.03 (inactive)
- normalized growth (locus YIL073C, strain SPO22, stronger effect = lower value): 1.43 [resistant] (active)
- normalized growth (locus YIL125W, strain kgd1, stronger effect = lower value): 1.01 (inactive)
- normalized growth (locus YIR030C, strain dcg1, stronger effect = lower value): 1.06 (inactive)
- normalized growth (locus YJL092W, strain hpr5, stronger effect = lower value): 1.08 (inactive)
- normalized growth (locus YJL095W, strain BCK1 (second series), stronger effect = lower value): 1.08 [resistant] (active)
- normalized growth (locus YJL095W, strain BCK1, stronger effect = lower value): 1.14 (inactive) and 0.943 (inactive)
- normalized growth (locus YJL115W, strain asf1, stronger effect = lower value): 1.06 (inactive)
- normalized growth (locus YJL129C, strain trk1, stronger effect = lower value): 1.08 (inactive)
- normalized growth (locus YJL134W, strain LCB3, stronger effect = lower value): 1.07 [resistant] (active)
- normalized growth (locus YJL154C, strain vps35, stronger effect = lower value): 1.08 (inactive)
- normalized growth (locus YJL164C, strain tpk1, stronger effect = lower value): 1.02 (inactive)
- normalized growth (locus YJL166W, strain qcr8, stronger effect = lower value): 1.03 (inactive)
- normalized growth (locus YJL168C, strain set2, stronger effect = lower value): 1.1 [resistant] (active)
